# Assay outcomes as filed in PubChem BioAssay.
# A selection: hits, their analogues and other compounds. The true share with any hit is near 17%.
# ATXN viability: Viability Counterscreen for Primary qHTS for Inhibitors of ATXN expression; S2 cells (HEK-293 line with an ATXN2-luciferase reporter) viability, CellTiter-Fluor protease fluorescence, 24 h; Potency, µM (doses to about 56.7 µM), most hits filed as cytotoxic; 400,000 compounds, 0.49% hits; note: nearly all actives have a fitted effect of over 40% in size
# TGFb SMAD3 inh: qHTS for Inhibitors of TGF-b. HepG2 CAGA-GFP TGF-b/SMAD3 reporter, GFP fluorescence, 18 h; TGF-beta stimulated, 500 pg/mL final. Potency, µM (titrated, usually from 46.1 µM), for the others: at the highest dose activity, negative = inhibition, most hits filed as inhibitors. 410,000 compounds, 1.2% hits; note: % is set by controls: 0 for no effect and ±100 for the full control effect; nearly all actives have a fitted effect of over 65% in size
#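 TGF-beta reporter screen: HEPG2 CAGA-GFP, 1% FBS, 500 pg/mL TGF-beta final, 18 h; per-cell GFP summed per well; curves fitted and categorized by class.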
# TDP1 cell noCPT: qHTS for Inhibitors of human tyrosyl-DNA phosphodiesterase 1 (TDP1): qHTS in cells in absence of CPT. Potency, µM (series often up to 46.2 µM), inactives show at the top dose activity change, negative = growth inhibition, hits mostly inhibitors. 420,000 compounds, 15% hits. AID 686978, 2013. DT40 Tdp1-/- hTDP1 cells, no CPT, ATP luminescence, 48 h; note: % is set by controls: 0 for no effect and ±100 for the full control effect; nearly all actives have a fitted effect of over 55% in size
#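 Seeded 400 DT40-hTDP1 cells/well (vehicle DMSO, no 20 nM CPT); pinned compounds; ≥48 hr at 37 °C; CellTiter-Glo luminescence as viability measure.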
# HepG2 viability: qHTS for Inhibitors of TGF-b: Cytotox Counterscreen; Potency, µM (doses to about 46.1 µM), for inactives: at the highest dose activity change, negative = cytotoxicity, most hits filed as cytotoxic; 410,000 compounds, 0.76% hits; HepG2 CAGA-GFP viability, ATP luminescence, 18 h
#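 HepG2 CAGA-GFP cells (1000/well, DMEM with 1% FBS) received compound, then TGF-beta at 500 pg/mL final, and were incubated 18 hours at 37 degrees C. Viability was read by CellTiter-Glo luminescence. Media-only wells were set as complete cell-killing and DMSO as no toxicity.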
# TDP1 cell CPT: qHTS for Inhibitors of human tyrosyl-DNA phosphodiesterase 1 (TDP1): qHTS in cells in presence of CPT; chicken DT40 Tdp1-/-;hTDP1 cells + 20 nM CPT, ATP luminescence, 48 h; Potency, µM (series often up to 46.2 µM), for inactives: top-dose activity change, negative = growth inhibition, most hits filed as inhibitors; 420,000 compounds, 12% hits; note: % is set by controls: 0 for no effect and ±100 for the full control effect; nearly all actives have a fitted effect of over 55% in size
#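 Chicken DT40 Tdp1-/- cells stably complemented with human TDP1 were seeded at 400 cells/well in medium containing 20 nM camptothecin, exposed to pin-transferred compounds, and grown at 37 °C for at least 48 hr. Viability was read as ATP luminescence.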
# ATXN2 expr inh: Primary qHTS for Inhibitors of ATXN expression | HEK-293 ATXN2-luciferase reporter, luminescence, 24 h | Potency, µM (titrated, usually from 57 µM), inactives show top-dose activity change, negative = inhibition, usual class: inhibitors | 360,000 compounds, 0.72% hits | AID 1745845, 2022; note: % is set by controls: 0 for no effect and ±100 for the full control effect; nearly all actives have a fitted effect of over 55% in size
#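 qHTS (up to 57 uM final) was run with 24 h compound exposure of reporter cells at 37 °C. Each well was multiplexed: SteadyGlo luminescence measured ATXN2-luciferase expression after a fluorogenic Gly-Phe-AFC viability readout (25 uM final).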
# * marks the source's active call; other numbers are inactive results; i = inactive; ? = inconclusive; . = not tested or not shown; [ ] = dose if it differs, or a comment. Calls come from the whole dose curve; as a rule, active = well fitted curve in the direction sought with a large enough effect; inconclusive = small, poorly fitted or top-dose-only effect, or another doubt; inactive = no such curve, though single readings can be large; an effect the other way counts as inactive or inconclusive. Potency is the fitted concentration of half-maximal effect.
SMILES,ATXN viability,TGFb SMAD3 inh,TDP1 cell noCPT,HepG2 viability,TDP1 cell CPT,ATXN2 expr inh
Cc1cc(C)n2c(NCc3ccccc3)c(-c3cc4ccccc4o3)nc2n1,?,.,15µM*,.,16µM*,0%
O=C(CN1C(=O)CCC1=O)Nc1cccc(NC(=O)CN2C(=O)CCC2=O)c1,?,3%,2%,0%,-4%,?
COc1ccc(CCn2c(=S)[nH]c(=O)c3nccnc32)cc1OC,.,.,3.2µM*,.,6.3µM*,.
N#Cc1ccsc1NC(=O)CN1CCN(c2ccccc2)CC1,?,6%,-29%,-2%,10%,0%
COc1ccc(CNC(=O)c2cc(S(=O)(=O)N3CCCCC3)ccc2N2CCOCC2)cc1OC,i,-17%,9.2µM*,-7%,?,-2%
COC(=O)C(C)N(C(=O)c1cccc2ccccc12)c1c(C)cccc1C (stereo unspecified),i,4%,16µM*,-1%,?,-13%
O=C(O)CC(C(=O)O)N1C(=O)/C(=C/C=C/c2ccco2)SC1=S (stereo unspecified),?,-13%,-3%,-10%,-30%,-19%
O=C(CN1C(=O)NC2(CCCc3ccccc32)C1=O)Nc1cc(F)ccc1F (stereo unspecified),i,0%,?,-18%,?,5%
CCOCCCNC(=O)Cn1nc(CC)n2c(cc3c(OC)cccc32)c1=O,i,0%,-1%,-20%,-10%,4%
Cc1ccccc1Cn1c(CN2CCN(C(=O)c3ccco3)CC2)nc2c1c(=O)n(C)c(=O)n2C,i,-12%,-23%,-25%,-11%,6%
CC(=O)N1CCC[C@H]1C(=O)NCC1Cc2cc(C)cc(-c3ccc(Cl)cc3)c2O1 (stereo partly specified),i,.,-22%,.,-12%[9.04 µM],.
COc1ccc(-c2noc(CCC(=O)NCc3ccc(OC)cc3OC)n2)cc1,i,?,16µM*,-27%,?,-6%
C/C(=N/NC(=O)c1sc(NS(=O)(=O)c2ccc(C)cc2)nc1C)c1sc(N)nc1C,.,-17%,-14%,0%,-4%,-21%
CC1=C(CCN2CCN(C3CCCC3)C(CCO)C2)C(C)(C)CCC1 (stereo unspecified),i,-10%,?,-38%,21µM*,-11%
CCOc1ccc(NC(=O)CSc2ncc3c(n2)-c2ccccc2N(Cc2ccccc2C)S3(=O)=O)cc1,i,19%,-26%,7%,-29%,5%
Cc1ccc(-c2nn(-c3ccccc3)cc2/C=N/NC(=O)c2ccncc2)o1,i,5%,23µM*,-7%,?,28%
CN(C)c1ccc(N=Nc2ccccc2C(=O)OCC(=O)NCC2CCCCC2)cc1,i,?,21µM*,-12%,?,26%
O=C(Nc1ccccc1)c1ccccc1N=Cc1cccc(O)c1,i,-1%,?,6%,-26%,1%
Cc1ccc(S(=O)(=O)c2nnn3c2nc(NC2CCN(Cc4ccccc4)CC2)c2ccccc23)cc1C,.,?,5.8µM*,-78%,12µM*,.
CNC(=S)N1CCN=C1Nc1nc(C)cc(C)n1,i,17%,6%,-1%,17%,18%[11.3 µM]
CCOC(=O)C1=C(CS(=O)(=O)c2ccc(F)c(C)c2)NC(=O)NC1c1ccccc1OC (stereo unspecified),?,?,?,-28%,29µM*,-15%
COc1ccc(CCNC(=O)c2ccc(OC)c(OC)c2)cc1OC,i,-7%,-12%,-5%,6%,-13%
CCOC(=O)CC(NC(=O)c1cc2c(=O)n3cccc(C)c3nc2s1)c1ccc(OCC(C)C)c(OC)c1 (stereo unspecified),i,-2%,-2%,0%,-3%,9%
COCCN(CC(=O)Nc1cc(Cl)ccc1-n1cncn1)Cc1nc2ccccc2c(=O)[nH]1,i,5%,-1%,-1%,-20%,11%
COc1ccccc1-c1cc(C(=O)N/N=C/c2sccc2C)c2ccccc2n1,i,-14%,1µM*,-8%,6.5µM*,11%
